Compound activity as filed in PubChem.
Tg IFNy HTS: T. gondii growth inhibition with IFN-gamma, primary screen, cell-based | Toxoplasma gondii growth in IFN-gamma-treated host cells; stronger effect = lower value | activity change, negative = inhibition, % (no concentration beside the values) | actives 3.8% (n = 69,000) | AID 1259416, 2018; in the data active = activity change below about -70%, passing the limit was not always enough;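 also: host cells are HeLa cells infected with Toxoplasma gondii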
* marks the source's active call; other numbers are inactive results; i = inactive. The entries come from a sample that favours hits as a whole.

SMILES	Tg IFNy HTS
COc1ccc(C(=O)Nc2ccc(-c3nc(-c4cc(C)ccc4C)co3)cc2)cc1OC	7
COC(=O)c1cc(OC)c2c(c1-c1c(C(=O)OC)cc(OC)c3c1OCO3)OCO2	-4
CCN1C(=O)CCc2cc(C(=O)NC3CCCCC3)ccc21	68
CN1C(C)(C)CC(Nc2nc(-c3ccccn3)nc3c2CCNC3)CC1(C)C	-4
CC(C)N(C)Cc1cnc2n1CCN(C(=O)C1CCOCC1)C2C (stereo not given)	7
CCCNC(=O)N(C)C[C@@H]1Oc2cc(C#C[C@H](C)O)ccc2S(=O)(=O)N([C@@H](C)CO)C[C@H]1C	50
COC1CN(C(=O)Cn2nc(-c3ccccc3)c3ccccc3c2=O)CC(=O)N(Cc2ccccc2)C1 (stereo not given)	0
c1ccc(CN2CCCC3(CCCN(Cc4cc5n(n4)CCNC5)C3)C2)cc1 (stereo not given)	-4
CC(=O)Nc1ccc(Cl)c(C(=O)NCc2cnc(C)cn2)c1	2
O=C(NCCc1csc(-c2ccccc2)n1)C1CCN(S(=O)(=O)c2ccccc2F)CC1	5
COc1cc(Nc2nc(-c3nnc(-c4cccc(C)c4)o3)nc3ccccc23)cc(OC)c1	-130*
O=C(/C=C\n1cnc(-c2cc(C(F)(F)F)cc(C(F)(F)F)c2)n1)N1CC(F)(F)C1	-80*
CC[C@@H](C(=O)C(C)[C@@H](O)[C@H](C)CCc1ccc(C)c(O)c1C(=O)O)C1OC(CC)(C2CC[C@](O)(CC)[C@H](C)O2)C[C@@H]1C (stereo not given in full)	-74*
COCCN1CCC2(CC1)CC1(CCN(S(=O)(=O)C3CC3)CC1)N(C)C2=O	-1
COc1cccc(C(=O)N2CCc3nc(N4CCCC4)nc(NC(C)C)c3C2)c1	-110*
CCc1ccccc1NC(=O)C1=C(C)C(=O)OC12CCN(S(=O)(=O)CC)CC2	22
C=CC(=O)Nc1cccc(Oc2nc(Nc3ccc(N4CCN(C)CC4)cc3OC)ncc2Cl)c1	-67
CC(=O)Nc1ccc(CN2CCC(CO)(Cc3ccccc3C(F)(F)F)CC2)cc1	-3
Cc1cccc(NC(=O)C(=O)NCCc2csc(-c3cccc(F)c3)n2)c1	-87*
CCOC(=O)Cn1nc2nnc(-c3ccc(F)cc3)c(-c3ccc(F)cc3)n2c1=O	-36
Cc1nc(C)n(CC(=O)Nc2ccc3c(c2)CN(Cc2ccccc2)C3)n1	2
CC(C)C[C@H](NC(=O)[C@@H](NC(=O)c1cccc(-c2ccccc2)n1)[C@@H](C)O)B(O)O	-64
Cc1ccc(NC(=O)Cn2ncc3c(N4CCN(c5ccccn5)CC4)ncnc32)cc1	99
CCn1ncc(S(=O)(=O)N2CCC(c3nc(C)n4ccsc34)CC2)c1C	51
COCCCNC(=O)c1nc(Nc2ccccc2)c2ccccc2n1	-15
SMILES	Tg IFNy HTS
Cc1nc(-c2ccc(Cl)cc2)sc1-c1ccnc(SCc2ccccc2)n1	-62
COc1ccc(CCNC(=O)Cc2ccccc2)cc1OC	-48
COc1ccc2[nH]cc(CCNC(=O)c3cc(C)nc4c3c(=O)n(C)c(=O)n4C)c2c1	84
Cc1ccc2cc(C)c3nn(CCNC(=O)C4CSC(c5ccncc5)=N4)c(=O)n3c2c1 (stereo not given)	-110*
COc1cc2c(c(OC)c1OC)-c1c(cc3c(c1OC)OCO3)C[C@H](C)[C@@H](C)C2	-8
CC(=O)N1CCC[C@@]2(C(=O)NCC3CC3)CN(Cc3cnn(C)c3)C[C@H]2C1	3
COc1cccc(CN(C)Cc2cc3ccc(F)cc3[nH]c2=O)c1	10
C[C@@H]1O[C@@]2(CS1)CN1CCC2CC1 (racemic)	12
Cc1onc(-c2c(Cl)cccc2Cl)c1-c1nnc(NC(=O)c2ccco2)s1	-61
Cc1cc(-c2ccc(-c3ccn[nH]3)cc2)cnc1-n1cnnc1	-77*
CCCCCC(=O)O[C@]1(C(C)=O)CC[C@H]2[C@@H]3CCC4=CC(=O)CC[C@]4(C)[C@H]3CC[C@@]21C	-57
Cc1oc(-c2cccc(Cl)c2)nc1CN1CCCC(C(=O)NC2CCCCCC2)C1 (stereo not given)	-56
Cc1nc(NCc2ccco2)nc2c1COCC21CCN(S(C)(=O)=O)C1 (stereo not given)	66
COc1cccc(CNC(=O)c2cc3cc(S(=O)(=O)N(C)C)ccc3n2Cc2ccncc2)c1	-42
Cc1ncc(CN2CCSCC2)c(CO)c1O	-76*
COCC(=O)N1CCc2c([nH]c3ccccc23)C1c1ccc(F)cc1 (stereo not given)	410
COc1cccc(CC2CN(C(=O)c3ccc[nH]3)CCO2)c1 (stereo not given)	-14
COCCN1C(=O)CCc2cc(NS(=O)(=O)c3ccc(F)c(C)c3)ccc21	-20
Cc1cc(CSc2nc3ccccc3o2)c(C)cc1CSc1nc2ccccc2o1	-3
COc1ccc(-c2nc(NCc3ccccc3OC)c3ccccc3n2)cc1	-34
O=C(Cn1c(=O)ccc2cc(S(=O)(=O)N3CCCC3)ccc21)Nc1ccc(F)cc1	-42
CC(=O)N1CCC(C(=O)NCc2ccccc2)(N(C(=O)c2ccc(C)cc2)c2ccc(F)cc2F)CC1	-61
CC(C)CN1C(=O)CCc2cc(NS(=O)(=O)c3ccc(F)c(Cl)c3)ccc21	-87*
CCOCC1c2c(cnn2CC2CCOCC2)CCN1Cc1ccco1 (stereo not given)	51
CN1CCC2(CCN(C(=O)c3cc(C(F)(F)F)[nH]n3)CC2)C1	-2
SMILES	Tg IFNy HTS
CCS(=O)(=O)N1C[C@H]2CCC[C@]2(COCc2ccncc2)C1	1
CC(C)CNC(=O)CC1CC2(CCN(C(=O)Nc3ccccc3)CC2)Oc2ccccc21 (stereo not given)	-2
Cc1ccc(F)cc1S(=O)(=O)N1CCC(c2nc(C(=O)N3CCCC3)c(C)o2)CC1	-82*
CSc1ccc(NC(=O)N2CCC(c3nc(C(=O)N4CCCCC4)c(C)o3)CC2)cc1	-64
COc1cc(-c2ccc(S(N)(=O)=O)cc2F)cc(OC)c1OC	-3
CCOC(=O)c1ccc(NC(=O)NCC(c2cccnc2)c2cn(C)c3ccccc23)cc1 (stereo not given)	i
COc1cc2cc(C)c(SCC(=O)N3CC(=O)Nc4ccccc43)nc2cc1OC	9
CCOc1ccccc1NC(=O)c1c(O)c2cccnc2n(-c2cccc(F)c2)c1=O	100
Cc1nc(N2CCCC2)nc2c1CCN(C(=O)c1cccn1C)CC2	14
c1cnc2c(c1)ccc1cccnc12	-96*
CNC(=O)C(C)N(C)Cc1nc2ccccc2n1CC(C)C (stereo not given)	33
COc1ccccc1-c1cc(NC(=O)c2cccc(Cn3ccnc3C)c2)n(C)n1	-7
O=C(Nc1ccccc1)[C@H]1C[C@@H]2CN(c3ncccn3)C[C@H]1O2	-7
COc1cccc(-c2ccc(C3[C@@H]4CN(S(=O)(=O)Cc5ccccc5)C[C@H]3N4)cc2)c1 (stereo not given in full)	-81*
COc1ccc(Cl)cc1NC(=O)COc1nc(C)nc2ccccc12	-15
Cc1nc(CN2CCN(C)C(=O)C23CCN(Cc2cccc(C#N)c2)CC3)cs1	7
CCOC(=O)c1cccc(P(C)(C)=O)c1	14
Cc1ccc(C)c(-c2coc(-c3ccc(NC(=O)Nc4ccc(F)cc4F)cc3)n2)c1	11
Cc1cccc(-c2nnc(-c3nc(NCc4ccc(N(C)C)cc4)c4ccccc4n3)o2)c1	6
Cc1cc(C2CCC2)nc(N2CC(n3cccn3)C2)n1	-3
CN(C)CCN1CCO[C@H]2CN(C(=O)Cc3ccsc3)CC[C@@H]2C1	-1
COc1ccc(CNC(=O)Cn2c(=O)cc(-c3nc(C)no3)c3ccccc32)cc1	2
O=S(=O)(Cc1ccccc1)N1CC2CN(Cc3cccc(Cl)c3)CC2C1 (stereo not given)	-21
CC(=O)Nc1ccc(Oc2c(F)c(F)c(Oc3ccc(NC(C)=O)cc3)c(F)c2F)cc1	40
